Assay results as given in PubChem BioAssay (NCATS).
Results filed as inconclusive are left out. Calls of active or inactive are those of the source. Unless noted, the call rests on the fitted dose curve; in most records, active means well fitted curve in either direction with a large enough effect (not every such curve was filed as active); inconclusive means small, poorly fitted or top-dose-only effect, or another doubt; inactive means flat fitted curve, though single readings scatter.

Legend:
[1] = molecular target: Lysosomal acid glucosylceramidase (Homo sapiens) (UniProt P04062); test: Glucocerebrosidase-p2 (AID 348; in the data active means potency below about 10 µM; further: potency means the concentration at half of the fitted maximal effect); details: purified GBA, blue fluorogenic substrate, 40 min
Chain of Lysosomal acid glucosylceramidase (Homo sapiens) (P04062 whole entry, looked up): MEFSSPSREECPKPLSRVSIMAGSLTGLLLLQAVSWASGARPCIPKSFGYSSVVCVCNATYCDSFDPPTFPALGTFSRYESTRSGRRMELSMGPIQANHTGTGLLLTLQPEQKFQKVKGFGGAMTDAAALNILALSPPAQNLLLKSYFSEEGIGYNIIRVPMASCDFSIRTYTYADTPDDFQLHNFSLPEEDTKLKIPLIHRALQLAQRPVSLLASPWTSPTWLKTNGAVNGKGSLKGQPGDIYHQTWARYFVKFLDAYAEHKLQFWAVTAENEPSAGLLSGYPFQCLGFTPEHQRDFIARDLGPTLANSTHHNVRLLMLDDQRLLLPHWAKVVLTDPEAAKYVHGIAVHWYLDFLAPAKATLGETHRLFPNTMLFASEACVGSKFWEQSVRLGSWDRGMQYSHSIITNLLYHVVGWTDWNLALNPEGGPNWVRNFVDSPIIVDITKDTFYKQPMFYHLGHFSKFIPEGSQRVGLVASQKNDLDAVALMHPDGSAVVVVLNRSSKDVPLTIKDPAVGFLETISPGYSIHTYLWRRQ
Method in brief: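 Normal human glucocerebrosidase (0.2 nM) with blue fluorogenic substrate (80 uM final) in citrate/phosphate pH 5.9 with 10mM sodium taurocholate, 0.01% tween-20; 40 min RT, NaOH/glycine stop; fluorescence Ex 365/Em 440; AC50 from a titration from 0.6 nM upwards.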

[2] = AP1 Signaling Pathway (AID 357); details: ME-180 AP-1-bla reporter, EGF-induced, beta-lactamase ratio, 5 h; at 7.69 µM (top of the series) unless noted; further: on the % scale 0 is the no-effect control and ±100 the full control effect
Method in brief: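 AP-1-bla ME-180 cells with beta-lactamase reporter under AP-1 response element, stimulated with EC50 EGF; compounds titrated, 5 hours at 37 degrees Celsius. CCF4 read at 460/530 nm ratio; positive and negative modulators judged by AC50.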

[3] = molecular target: Cytochrome P450 1A2 (Homo sapiens) (UniProt P05177); test: p450-cyp1a2 (AID 410; calls by dose curve; further: potency means the concentration at half of the fitted maximal effect;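 on activity change, negative = inhibition: -100% = full effect of reference inhibitor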); details: recombinant CYP1A2, luciferin-ME demethylation, luminescence; series mostly up to 11.4 µM
Chain of Cytochrome P450 1A2 (Homo sapiens) (P05177 whole entry, looked up): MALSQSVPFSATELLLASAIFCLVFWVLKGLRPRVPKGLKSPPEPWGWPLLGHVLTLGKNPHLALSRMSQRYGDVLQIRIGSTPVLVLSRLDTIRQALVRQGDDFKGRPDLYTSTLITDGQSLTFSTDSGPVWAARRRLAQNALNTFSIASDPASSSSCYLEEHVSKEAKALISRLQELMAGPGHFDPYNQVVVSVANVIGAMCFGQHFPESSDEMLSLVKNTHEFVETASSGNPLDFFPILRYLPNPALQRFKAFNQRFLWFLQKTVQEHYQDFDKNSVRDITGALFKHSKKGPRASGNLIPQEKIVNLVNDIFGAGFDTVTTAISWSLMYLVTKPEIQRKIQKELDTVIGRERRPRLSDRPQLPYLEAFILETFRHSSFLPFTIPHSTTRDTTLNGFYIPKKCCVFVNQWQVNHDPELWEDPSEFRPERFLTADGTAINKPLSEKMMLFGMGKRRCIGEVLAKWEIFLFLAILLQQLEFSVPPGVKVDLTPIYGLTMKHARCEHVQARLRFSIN
Method in brief: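 Read-out is luminescence from luciferin produced by CYP1A2 demethylation of Luciferin-ME (100uM, at Km). Detection reagent stopped the 60 min NADPH-dependent reaction; signals were normalized to 57 uM furafylline.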

[4] = Stat Signaling Pathway (AID 446); details: ME-180 (cervical carcinoma) SIE beta-lactamase reporter, IL-6 stimulated, 5 h; at 7.69 µM (top of the series) unless noted;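 further: ME-180 cervical cancer cells given 40 pM IL-6 alongside compound; SIE-controlled beta-lactamase reporter measured as 460/530 nm FRET emission ratio; on the % scale 0 is the no-effect control and ±100 the full control effect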
Method in brief: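 Normalization used AC90 stimulation (300 pM IL-6) and AC90 inhibition (125 nM pan-JAK inhibitor at 40 pM IL-6). The underlying signal is SIE-driven beta-lactamase in ME-180 cells after 5 h IL-6 exposure with compound.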

[5] = molecular target: Glucocorticoid receptor (Homo sapiens) (UniProt P04150); test: GR-GFP Redistribution (AID 450;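 active means compounds whose dose series gives a full or clear partial fitted curve of increased nuclear translocation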; further: potency means the concentration at half of the fitted maximal effect); details: U2OS GR-GFP nuclear translocation, laser cytometry, 2 h
Chain of Glucocorticoid receptor (Homo sapiens) (P04150 whole entry, looked up, the tested form may be a part): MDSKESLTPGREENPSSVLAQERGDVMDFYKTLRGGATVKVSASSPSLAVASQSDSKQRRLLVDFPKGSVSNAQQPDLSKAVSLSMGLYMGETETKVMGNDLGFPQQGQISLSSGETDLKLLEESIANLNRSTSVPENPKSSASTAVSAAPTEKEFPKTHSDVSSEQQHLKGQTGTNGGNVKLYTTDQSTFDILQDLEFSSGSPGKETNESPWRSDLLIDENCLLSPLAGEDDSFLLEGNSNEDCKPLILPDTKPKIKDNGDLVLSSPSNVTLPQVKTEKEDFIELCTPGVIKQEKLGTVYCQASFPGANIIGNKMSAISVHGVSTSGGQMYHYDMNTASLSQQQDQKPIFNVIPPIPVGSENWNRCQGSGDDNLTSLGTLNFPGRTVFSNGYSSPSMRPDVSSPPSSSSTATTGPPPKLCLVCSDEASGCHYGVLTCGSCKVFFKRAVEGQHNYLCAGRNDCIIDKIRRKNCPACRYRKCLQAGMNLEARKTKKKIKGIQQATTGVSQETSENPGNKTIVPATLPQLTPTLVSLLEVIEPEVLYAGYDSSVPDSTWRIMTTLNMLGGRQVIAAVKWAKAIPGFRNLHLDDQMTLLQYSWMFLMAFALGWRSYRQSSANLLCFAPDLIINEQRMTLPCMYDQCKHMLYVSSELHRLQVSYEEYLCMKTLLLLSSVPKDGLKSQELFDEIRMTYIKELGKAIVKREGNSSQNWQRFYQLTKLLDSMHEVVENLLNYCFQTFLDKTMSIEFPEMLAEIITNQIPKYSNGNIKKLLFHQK

[6] = molecular target: Glucocorticoid receptor (Homo sapiens) (UniProt P04150); test: GR-EFC Redistribution (AID 451; calls by dose curve; further: potency means the concentration at half of the fitted maximal effect); details: CHO-K1 GR-EFC translocation, beta-gal luminescence, 2 h
Method in brief: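 CHO-K1 cells stably expressing nuclear-localized β-gal enzyme acceptor and GR fused C-terminally to the enzyme donor fragment; ligand-driven nuclear translocation restores β-gal by complementation. Compounds titrated up to 46 uM final, 2 h at 37 °C; luminescence read.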

[7] = molecular target: Mitogen-activated protein kinase 10 (Mus musculus) (UniProt Q61831); test: JNK3 AlphaScreen Assay (AID 530); details: JNK3 lysate, c-Jun phosphorylation; series mostly up to 11.4 µM;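 further: kinase came from lysate of stimulated human HepG2 cells; signal reports phosphorylation of biotinylated GST-cJun 1-79 at Ser73 with 10 µM ATP; on the % scale 0 is the no-effect control and ±100 the full control effect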
Method in brief: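 Biotinylated GST-cJun(1-79) served as substrate for JNK3 in HepG2 lysates stimulated with IL-1beta and TNF-alpha. ATP was 10 uM final, pH 7.6. Ser73 phosphorylation was quantified by AlphaScreen (680 nm excitation).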

[8] = molecular target: 3',5'-cyclic-AMP phosphodiesterase 4B (Homo sapiens) (UniProt Q07343); test: qHTS Assay for Inhibitors of PDE-IV (AID 607; active means well fitted activation curve with a large enough effect in the main read-out, with a control signal flat, not every such curve was filed as active; further: % of control where 0% means no effect); details: HEK293 ACTOne CNG channel cells, membrane potential fluorescence; series mostly up to 22.9 µM
Chain of 3',5'-cyclic-AMP phosphodiesterase 4B (Homo sapiens) (Q07343 whole entry, looked up): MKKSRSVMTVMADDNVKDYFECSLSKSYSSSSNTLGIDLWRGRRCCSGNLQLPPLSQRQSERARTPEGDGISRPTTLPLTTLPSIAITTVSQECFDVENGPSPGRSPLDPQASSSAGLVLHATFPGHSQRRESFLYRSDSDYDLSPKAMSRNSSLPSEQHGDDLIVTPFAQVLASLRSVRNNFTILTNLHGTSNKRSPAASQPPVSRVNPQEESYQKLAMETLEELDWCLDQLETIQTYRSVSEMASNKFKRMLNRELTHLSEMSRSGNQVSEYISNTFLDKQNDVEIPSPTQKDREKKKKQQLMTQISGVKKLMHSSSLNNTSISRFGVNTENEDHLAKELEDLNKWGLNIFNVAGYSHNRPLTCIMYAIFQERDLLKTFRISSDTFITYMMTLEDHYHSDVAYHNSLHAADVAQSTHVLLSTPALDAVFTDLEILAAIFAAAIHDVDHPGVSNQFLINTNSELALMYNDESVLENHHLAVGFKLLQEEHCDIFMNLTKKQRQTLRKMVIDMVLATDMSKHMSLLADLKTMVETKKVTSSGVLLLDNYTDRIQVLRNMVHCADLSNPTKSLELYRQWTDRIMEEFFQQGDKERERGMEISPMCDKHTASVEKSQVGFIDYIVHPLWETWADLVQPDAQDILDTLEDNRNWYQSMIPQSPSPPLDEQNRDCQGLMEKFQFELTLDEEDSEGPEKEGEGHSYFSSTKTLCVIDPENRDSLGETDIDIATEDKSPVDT
Method in brief: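 HEK293 ACTOne cells with CNG channel (1000/well), endogenous PDE4; membrane potential dye, compounds up to 22.9 uM final. Fluorescence Ex 535/Em 590; RO 20-1724 (100 uM final) as reference.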

[9] = molecular target: Cytochrome P450 3A4 (Homo sapiens) (UniProt P08684); test: qHTS Assay for Activators of Cytochrome P450 3A4 (AID 885; active means well fitted curve in the direction sought with a large enough effect; an effect the other way counts as inactive or inconclusive; further: nearly all actives have a fitted effect of over 65% in size); details: recombinant CYP3A4, Luciferin-PPXE luminescence, 60 min; series mostly up to 11.4 µM
Chain of Cytochrome P450 3A4 (Homo sapiens) (P08684 whole entry, looked up): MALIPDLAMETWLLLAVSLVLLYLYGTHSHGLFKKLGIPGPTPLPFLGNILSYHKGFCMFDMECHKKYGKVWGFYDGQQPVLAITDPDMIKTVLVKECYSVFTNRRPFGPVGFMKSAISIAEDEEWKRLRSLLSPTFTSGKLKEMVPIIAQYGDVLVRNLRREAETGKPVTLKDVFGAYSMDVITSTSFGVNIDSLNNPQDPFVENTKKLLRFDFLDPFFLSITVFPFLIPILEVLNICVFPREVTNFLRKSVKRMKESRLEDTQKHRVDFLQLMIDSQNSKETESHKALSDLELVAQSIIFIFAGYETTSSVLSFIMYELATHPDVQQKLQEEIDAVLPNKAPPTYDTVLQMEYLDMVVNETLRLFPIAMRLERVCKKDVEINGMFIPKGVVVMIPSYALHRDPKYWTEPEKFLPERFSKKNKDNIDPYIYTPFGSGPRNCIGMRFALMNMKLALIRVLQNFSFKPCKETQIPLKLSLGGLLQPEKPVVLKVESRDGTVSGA
Method in brief: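 Human CYP3A4 dealkylates Luciferin-PPXE to luciferin, which luciferase detection converts to light. Substrate was at its KM (25uM), buffer 200mM KPO4, reaction 60 min at RT.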

[10] = molecular target: Cytochrome P450 2C9 (Homo sapiens) (UniProt P11712); test: qHTS Assay for Inhibitors and Substrates of Cytochrome P450 2C9 (AID 883; active means well fitted curve in the direction sought with a large enough effect; an effect the other way counts as inactive or inconclusive; further: nearly all actives have a fitted effect of over 60% in size; further: potency means the concentration at half of the fitted maximal effect; on activity change, negative = inhibition: on the % scale 0 is the no-effect control and ±100 the full control effect); details: recombinant CYP2C9, luciferin-H luminescence, 60 min; series mostly up to 11.4 µM
Chain of Cytochrome P450 2C9 (Homo sapiens) (P11712 whole entry, looked up): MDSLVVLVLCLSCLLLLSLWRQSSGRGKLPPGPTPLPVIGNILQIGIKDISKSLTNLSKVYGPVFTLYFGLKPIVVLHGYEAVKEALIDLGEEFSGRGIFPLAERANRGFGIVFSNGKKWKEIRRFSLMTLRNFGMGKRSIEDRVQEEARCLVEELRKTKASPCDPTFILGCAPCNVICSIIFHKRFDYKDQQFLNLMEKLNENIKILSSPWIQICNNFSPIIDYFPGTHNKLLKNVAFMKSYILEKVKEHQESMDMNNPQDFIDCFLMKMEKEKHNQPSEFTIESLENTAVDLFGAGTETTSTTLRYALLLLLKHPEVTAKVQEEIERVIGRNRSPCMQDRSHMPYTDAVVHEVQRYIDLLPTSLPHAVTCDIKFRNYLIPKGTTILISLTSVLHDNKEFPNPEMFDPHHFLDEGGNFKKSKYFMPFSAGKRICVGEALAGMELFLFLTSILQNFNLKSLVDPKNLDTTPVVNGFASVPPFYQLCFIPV
Method in brief: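 A luminogenic readout tracked human CYP2C9 (10nM) converting deoxyluciferin (100uM, at KM) in 25mM KPO4 during 60 min at 37C with regenerated NADPH. Values normalized to 57uM sulphaphenazole as complete inhibition.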

[11] = molecular target: Cytochrome P450 2C19 (Homo sapiens) (UniProt P33261); test: qHTS Assay for Inhibitors and Substrates of Cytochrome P450 2C19 (AID 899; active means well fitted curve in the direction sought with a large enough effect; an effect the other way counts as inactive or inconclusive; further: potency means the concentration at half of the fitted maximal effect; nearly all actives have a fitted effect of over 60% in size); details: recombinant CYP2C19, luciferin-H EGE luminescence; series mostly up to 11.4 µM
Chain of Cytochrome P450 2C19 (Homo sapiens) (P33261 whole entry, looked up): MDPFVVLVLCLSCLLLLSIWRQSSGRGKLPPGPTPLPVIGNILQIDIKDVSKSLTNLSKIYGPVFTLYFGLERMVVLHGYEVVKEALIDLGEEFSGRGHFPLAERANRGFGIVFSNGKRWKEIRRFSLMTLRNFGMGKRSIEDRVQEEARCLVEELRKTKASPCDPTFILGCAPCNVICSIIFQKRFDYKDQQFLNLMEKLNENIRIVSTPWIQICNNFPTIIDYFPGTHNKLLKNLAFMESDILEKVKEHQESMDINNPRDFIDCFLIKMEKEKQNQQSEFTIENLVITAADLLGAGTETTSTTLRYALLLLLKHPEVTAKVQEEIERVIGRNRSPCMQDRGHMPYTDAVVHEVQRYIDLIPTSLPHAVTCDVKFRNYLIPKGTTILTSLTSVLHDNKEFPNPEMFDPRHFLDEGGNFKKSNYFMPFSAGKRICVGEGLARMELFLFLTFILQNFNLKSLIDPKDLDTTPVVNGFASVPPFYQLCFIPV
Method in brief: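 NADPH-dependent conversion of Luciferin-H EGE (10uM, at KM) by 5nM enzyme in 50mM KPO4, 60 min at 37C following 10 min compound preincubation. Stopped with luciferin detection buffer; luminescence read after 20 min.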

[12] = molecular target: Cytochrome P450 2D6 (Homo sapiens) (UniProt P10635); test: qHTS Assay for Inhibitors and Substrates of Cytochrome P450 2D6 (AID 891; active means well fitted curve in the direction sought with a large enough effect; an effect the other way counts as inactive or inconclusive; further: potency means the concentration at half of the fitted maximal effect; nearly all actives have a fitted effect of over 60% in size); details: recombinant CYP2D6, luciferin-ME EGE luminescence; series mostly up to 11.4 µM
Chain of Cytochrome P450 2D6 (Homo sapiens) (P10635 whole entry, looked up): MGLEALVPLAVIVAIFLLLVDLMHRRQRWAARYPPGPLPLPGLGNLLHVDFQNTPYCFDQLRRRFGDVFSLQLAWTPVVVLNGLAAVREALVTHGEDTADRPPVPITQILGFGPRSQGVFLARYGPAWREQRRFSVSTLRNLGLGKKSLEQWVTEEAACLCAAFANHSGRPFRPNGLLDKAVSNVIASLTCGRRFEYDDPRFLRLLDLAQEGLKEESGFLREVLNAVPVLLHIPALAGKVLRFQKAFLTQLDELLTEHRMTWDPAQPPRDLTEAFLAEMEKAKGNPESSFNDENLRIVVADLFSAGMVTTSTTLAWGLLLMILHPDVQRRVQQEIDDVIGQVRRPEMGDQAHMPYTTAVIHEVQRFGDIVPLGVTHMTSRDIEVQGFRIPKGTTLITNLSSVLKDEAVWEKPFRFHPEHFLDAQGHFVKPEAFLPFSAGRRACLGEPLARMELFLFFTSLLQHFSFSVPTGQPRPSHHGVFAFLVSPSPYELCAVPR
Method in brief: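 Luminescent read-out of luciferin formed by 5 nM human CYP2D6 demethylating 30 uM Luciferin-ME EGE (Km level) over 60 min at room temperature after NADPH regeneration addition. Data normalized to full inhibition by 1.43 uM quinidine.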

N#CCCn1c(=O)c(-c2ccccc2)nc2cnc(OCc3ccccc3)nc21
inactive: Potency [1] > 11.4 µM | activity change, negative = inhibition [2] -17.7% | activity, negative = inhibition [4] -1.68% | Potency [5] > 9.22 µM | Potency [6] > 46 µM | Potency [7] | Potency [8] | Potency [9]
active: Potency [3] 3.16 µM

Cc1ccc(S(=O)(=O)Nc2ccccc2C=O)cc1
inactive: Potency [1] > 11.4 µM | activity change, negative = inhibition [2] -0.783% | Potency [3] | activity, negative = inhibition [4] 24% | Potency [5] > 46 µM | Potency [6] > 9.22 µM | Potency [7] | Potency [8] | Potency [10]
active: Potency [11] 5.01 µM

Oc1c([C@H](Nc2ccccn2)c2ccccc2)ccc2cccnc12
active: Potency [12] 0.316 µM
inactive: Potency [1] > 11.4 µM | activity change, negative = inhibition [2] -3.08% | activity change, negative = inhibition [3] -21.9% [at 2.29 µM] | activity, negative = inhibition [4] 15.1% | Potency [5] > 46 µM | Potency [6] > 9.22 µM | Potency [7] | Potency [8]

N=C(N)SCc1nc(-c2ccc(Cl)cc2)no1
inactive: Potency [1] > 11.4 µM | activity change, negative = inhibition [2] 26% | activity, negative = inhibition [4] 17.8% | Potency [5] > 46 µM | Potency [6] > 9.22 µM | Potency [7] | Potency [8] | Potency [9]
active: Potency [3] 1.26 µM | Potency [10] 3.98 µM

Cc1ccc(S(=O)(=O)O[C@H]2C[C@@H](C(C)(C)C)CC[C@@H]2c2ccccc2)cc1
inactive: Potency [1] > 11.4 µM | activity change, negative = inhibition [2] 7.67% | activity change, negative = inhibition [3] -22.8% [at 2.29 µM] | activity, negative = inhibition [4] 4.83% | Potency [5] > 46 µM | Potency [6] > 9.22 µM | Potency [7] | Potency [8] | Potency [9]
active: Potency [11] 3.16 µM

Oc1ccc2ccccc2c1Cc1c(O)ccc2ccccc12
inactive: Potency [1] > 11.4 µM | activity change, negative = inhibition [2] 0.512% | activity, negative = inhibition [4] -5.79% | Potency [5] > 46 µM | Potency [6] > 9.22 µM | Potency [7] | Potency [8]
active: Potency [3] 3.98 µM | Potency [10] 2 µM | Potency [11] 0.316 µM

Cn1ncc2c(Nc3cccc(Cl)c3)nc(Nc3cccc(Cl)c3)nc21
active: Potency [1] 7.36 µM | Potency [3] 3.98 µM
inactive: activity change, negative = inhibition [2] -0.941% | activity, negative = inhibition [4] 4.09% | Potency [5] > 46 µM | Potency [6] > 9.22 µM | Potency [7] | Potency [8] | Potency [9]

N=C(N)SCc1ccc(Cl)cc1Cl (tested in a mixture with another compound)
inactive: Potency [1] > 11.4 µM | activity change, negative = inhibition [2] 23.5% | activity, negative = inhibition [4] -9.66% | Potency [5] > 46 µM | Potency [6] > 9.22 µM | Potency [7] | Potency [8]
active: Potency [3] 3.98 µM | Potency [12] 3.16 µM

Cc1cc(C)cc(C(=N)c2ccccc2Cc2cccc3ccccc23)c1
inactive: Potency [1] > 11.4 µM | activity change, negative = inhibition [2] 1.53% | activity change, negative = inhibition [3] -5.4% [at 2.29 µM] | activity, negative = inhibition [4] 8.92% | Potency [5] > 46 µM | Potency [6] > 9.22 µM | Potency [7] | Potency [8] | Potency [10] | Potency [9]
active: Potency [11] 1.58 µM

C[C@@]12C[C@H](O)[C@@H]3[C@H](CCC4=CC(=O)CC[C@]43C)[C@H]1CC[C@@H]2c1csc(N)n1
active: Potency [5] 1.73 µM | Potency [11] 3.98 µM
inactive: Potency [1] > 11.4 µM | activity change, negative = inhibition [2] 4.13% | activity change, negative = inhibition [3] -9.8% [at 2.29 µM] | activity, negative = inhibition [4] -3.43% | Potency [6] > 9.22 µM | Potency [7] | Potency [8] | Potency [9]

Cc1ccccc1C(=N)c1ccccc1Cc1cccc2ccccc12
inactive: Potency [1] > 11.4 µM | activity change, negative = inhibition [2] 5.2% | activity change, negative = inhibition [3] -17.7% [at 2.29 µM] | activity, negative = inhibition [4] 9.25% | Potency [5] > 46 µM | Potency [6] > 9.22 µM | Potency [7] | Potency [8] | Potency [9]

Cc1cc(OCc2nc(N)nc(N)c2-c2ccc(Cl)c(Cl)c2)ccc1[N+](=O)[O-]
active: Potency [3] 5.01 µM | Potency [10] 1.58 µM | Potency [11] 3.16 µM
inactive: Potency [1] > 11.4 µM | activity change, negative = inhibition [2] -18.3% | activity, negative = inhibition [4] -17.5% | Potency [5] > 46 µM | Potency [6] > 9.22 µM | Potency [7] | Potency [8] | Potency [9]

Cc1ccc2nc(N/N=C\c3cccc(C)n3)cc(C)c2c1
inactive: Potency [1] > 11.4 µM | activity change, negative = inhibition [2] -4.58% | activity, negative = inhibition [4] 7.26% | Potency [5] > 46 µM | Potency [6] > 9.22 µM | Potency [7] | Potency [8] | Potency [9]
active: Potency [3] 0.631 µM

CN1CCN(CC(=O)N2c3ccccc3Sc3cc4ccccc4cc32)CC1
inactive: Potency [1] > 11.4 µM | activity change, negative = inhibition [2] 12.2% | activity change, negative = inhibition [3] -21.6% [at 2.29 µM] | activity, negative = inhibition [4] -5.37% | Potency [5] > 46 µM | Potency [6] > 9.22 µM | Potency [7] | Potency [8] | Potency [9]
